# Laboratory results taken from PubChem BioAssay (NCATS).
# “And” between values parts separate entries of the source, which are not always exact repeats. Identical values can stand only once. Records with an inconclusive call do not appear. A call without a number means that no potency is given here. The source made the active and inactive calls. Calls follow the shape of the dose curve; as a rule, active = well fitted cell-killing curve with a large enough effect; inconclusive = small, poorly fitted or top-dose-only effect, or effect the other way; inactive = no such curve, though single readings can be large or run the other way.
# Assay: Viability qHTS for spleen associated tyrosine kinase inhibitor (SYKi) drug resistant MV4-11 cells (AID 1963824); also: nearly all actives have a fitted effect of over 35% in size
# Details: SYKi-resistant MV4-11 viability, CellTiter-Glo, 72 h; series mostly up to 45 µM
# Summary of the method: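 SYK-inhibitor-resistant MV4-11 AML cells were seeded at 500 per well onto compound and cultured 72 hours (37 °C, 5% CO2). CellTiter-Glo was then added, and after 10 min at room temperature, luminescence gave viability.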
# Potency is read from the fitted curve at half-maximal effect.
row,Structure (SMILES),Potency
1,C[C@H]1CN(C[C@H](Cc2ccccc2)C(=O)NCC(=O)O)CC[C@@]1(C)c1cccc(O)c1,inactive
2,FC(F)(F)C(F)(F)C(F)(F)C(F)(F)C(F)(F)C(F)(F)C(F)(F)C(F)(F)Br,inactive
3,Cc1cccc(OCC(O)CNC(C)(C)C)c1C (centres undefined),inactive
4,CCOC(=O)C(O)c1ccccc1 (centres undefined),inactive
5,CCN1CCCC1CN (centres undefined),inactive
6,CCCCCOC(=O)Nc1nc(=O)n([C@@H]2O[C@H](C)[C@@H](O)[C@H]2O)cc1F,inactive
7,C=CCN1CCc2nc(N)sc2CC1,inactive
8,CCN(CC)CCNC(=O)c1cc(Cl)c(N)cc1OC,inactive
9,CCCCCCCCCCC(CO)CCCCCCCC (centres undefined),inactive
10,CC(C)(C)c1nnc(NS(=O)(=O)c2ccccc2)s1,inactive
11,NC(CS)C(=O)O (centres undefined),inactive
12,O=C(/C=C/c1ccc(O)c(O)c1)O[C@@H]1C[C@@](OC(=O)/C=C/c2ccc(O)c(O)c2)(C(=O)O)C[C@@H](O)[C@@H]1O,inactive
13,Cc1cc(NC(=O)C2=C(O)c3ccccc3S(=O)(=O)N2C)no1,inactive
14,Cn1cc(-c2ccc3c(c2)CCN3C(=O)Cc2cccc(C(F)(F)F)c2)c2c(N)ncnc21,2.06 µM (active) and 4.68 µM (active)
15,Clc1ccc2nsnc2c1NC1=NCCN1,inactive
16,OCCN1C[C@H](O)[C@@H](O)[C@H](O)[C@H]1CO,inactive
17,C[C@@H]1CCNC(=O)c2cc3ccc(C(=O)Nc4nc5ccccc5n4CCCN(C)C)cc3n21,820 nM (active)
18,NCC(=O)CCC(=O)O,inactive
19,CC1(C)[C@@H]2CC[C@@]1(C)C(=O)C2,inactive
20,CCc1cccc2c(CCO)c[nH]c12,inactive

row,Structure (SMILES),Potency
1,O=c1cc[nH]c(=O)[nH]1,inactive
2,CN(C)C1CCN(C(=O)c2ccc(NC(=O)Nc3ccc(-c4nc(N5CCOCC5)nc(N5CCOCC5)n4)cc3)cc2)CC1,18.4 nM (active)
3,CCCC(O)C(CC)CO (centres undefined),inactive
4,FC1(F)C(F)(F)C(F)(F)C2(F)C(F)(F)C(F)(F)C(F)(F)C(F)(F)C2(F)C1(F)F (centres undefined),inactive
5,CC(C)C(=O)c1c(C(C)C)nn2ccccc12,inactive
6,O=C(Cn1ccnc1[N+](=O)[O-])NCCO,inactive
7,CC(=O)Oc1c(C)c(C)c2c(c1C)CC[C@@](C)(CCC[C@H](C)CCC[C@H](C)CCCC(C)C)O2,inactive
8,Cn1c(=O)c2c(ncn2C)n(C)c1=O,inactive
9,O=C(O)Cc1csc(-c2ccc(Cl)cc2)n1,inactive
10,CC[C@H](C)[C@H](N)C(=O)O,inactive
11,CN1CC(=O)N/C1=N/C(=O)Nc1cccc(Cl)c1,inactive
12,N#CCC(=O)NN,inactive
13,Cc1ccc2c(n1)Oc1ccc(C(C)C(=O)OCC(=O)N(C)C)cc1C2 (centres undefined),inactive
14,C/C(=N\O)[C@@H](C)NCC(C)(C)CN[C@H](C)/C(C)=N/O,inactive
15,CCN(CC)CC(=O)Nc1c(C)cccc1C(=O)OC,inactive
16,O=P(O)(O)OCC(O)CO (centres undefined),inactive
17,NC(=O)c1cn(Cc2c(F)cccc2F)nn1,inactive
18,CCCCCCCC/C=C\CCCCCCCCN,inactive
19,COc1ccc(CCC(C)=O)cc1,inactive
